Six compounds from PubChem BioAssay (EPA / NIEHS) can be followed below.

Read-out in assay [1]: Tissue Factor, F3 (gene 2152)
As to the kind of experiment: BSK_CASM3C_TissueFactor: BioMAP Diversity Plus: CASM3C Assay for Tissue Factor Biomarker Activity (AID 2283052).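 Also: cell surface tissue factor protein level read by ELISA.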 The conditions noted are these: primary human coronary artery smooth muscle cells; actives raise or lower the signal.

Read-out in assay [2]: Interferon-gamma inducible Protein 10 (IP10), CXCL10 (gene 3627)
Put plainly: BSK_hDFCGF_IP10: BioMAP Diversity Plus: hDFCGF Assay for Interferon-gamma inducible Protein 10 (IP10) Biomarker Activity (AID 2283053). The settings on record: primary human foreskin fibroblasts; actives raise or lower the signal. Summed up:
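Primary human foreskin fibroblasts exposed to chemicals for 24 h. IP-10 measured by ELISA; changes fitted bidirectionally against DMSO baseline.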

Read-out in assay [3]: Urokinase-type plasminogen activator receptor (uPAR), PLAUR (gene 5329)
Put plainly: BSK_CASM3C_uPAR: BioMAP Diversity Plus: CASM3C Assay for Urokinase-type plasminogen activator receptor (uPAR) Biomarker Activity (AID 2283054).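 Also: cell-surface uPAR protein level quantified by ELISA.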 The conditions noted are these: primary human coronary artery smooth muscle cells; actives raise or lower the signal.

Read-out in assay [4]: Vascular cell adhesion molecule 1 (VCAM1), VCAM1 (gene 7412)
As to the kind of experiment: BSK_CASM3C_VCAM1: BioMAP Diversity Plus: CASM3C Assay for Vascular cell adhesion molecule 1 (VCAM1) Biomarker Activity (AID 2283055).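 Also: VCAM-1 protein level quantified by ELISA on the cells.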 The settings on record: primary human coronary artery smooth muscle cells; actives raise or lower the signal.

Read-out in assay [5]: Collagen III, COL3A1 (gene 1281)
As to the kind of experiment: BSK_hDFCGF_CollagenIII: BioMAP Diversity Plus: hDFCGF Assay for Collagen III Biomarker Activity (AID 2283056). The conditions noted are these: primary human foreskin fibroblasts; actives raise or lower the signal. Summed up: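 hDFCGF primary human dermal fibroblasts; 24 h chemical exposure; collagen III by ELISA; bidirectional curve fit vs DMSO baseline (gain or loss of signal).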

Read-out in assay [6]: Epidermal growth factor receptor (EGFR), EGFR (gene 1956)
Put plainly: BSK_hDFCGF_EGFR: BioMAP Diversity Plus: hDFCGF Assay for Epidermal growth factor receptor (EGFR) Biomarker Activity (AID 2283057). The conditions noted are these: primary human foreskin fibroblasts; actives raise or lower the signal. Summed up: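 Primary human foreskin fibroblasts (hDFCGF system), sampled 24 h after dosing; EGFR quantified by ELISA. Bidirectional fit relative to DMSO baseline; SRB total-protein staining in parallel cultures for cytotoxicity.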

Read-out in assay [7]: Interleukin-8 (IL8), CXCL8 (gene 3576)
Put plainly: BSK_hDFCGF_IL8: BioMAP Diversity Plus: hDFCGF Assay for Interleukin-8 (IL8) Biomarker Activity (AID 2283058). The conditions noted are these: primary human foreskin fibroblasts; actives raise or lower the signal. The method in brief:
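ELISA read-out of IL-8 from primary human foreskin fibroblast cultures taken 24 h after dosing; values are bidirectional fits relative to DMSO vehicle.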

The nature of assay [8]: BSK_hDFCGF_Proliferation: Cell Proliferation Assessment in the BioMAP Diversity Plus: hDFCGF Assay (AID 2283059).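 Also: curves fitted for both rise and fall of signal versus DMSO baseline.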 The settings on record: primary human foreskin fibroblasts. The method in brief:
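Steps: dose primary human dermal fibroblasts (foreskin); […] fix in 10% TCA; stain with 0.1% SRB; read 560 nm; fit gain or loss of signal against DMSO.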

Read-out in assay [9]: Macrophage colony-stimulating factor (MCSF), CSF1 (gene 1435)
As to the kind of experiment: BSK_hDFCGF_MCSF: BioMAP Diversity Plus: hDFCGF Assay for Macrophage colony-stimulating factor (MCSF) Biomarker Activity (AID 2283060). The conditions noted are these: primary human foreskin fibroblasts; actives raise or lower the signal. Summed up:
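ELISA read-out of M-CSF in human dermal foreskin fibroblast cultures, 24 h after chemical dosing; gain or loss of signal fitted bidirectionally relative to DMSO baseline.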

A short description of assay [10]: BSK_hDFCGF_SRB: Viability Assessment in the BioMAP Diversity Plus: hDFCGF Assay (AID 2283061).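 Also: cells exposed to compound for 24 h before the read.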 The conditions noted are these: primary human foreskin fibroblasts. The method in brief:
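Primary human foreskin fibroblasts; 24 h post-dose; fixed 10% TCA, stained 0.1% SRB, A560 read; total protein as overt cytotoxicity measure; curves fit bidirectionally vs DMSO control.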

Read-out in assay [11]: TIMP metallopeptidase inhibitor 1 (TIMP1), TIMP1 (gene 7076)
Put plainly: BSK_hDFCGF_TIMP1: BioMAP Diversity Plus: hDFCGF Assay for TIMP metallopeptidase inhibitor 1 (TIMP1) Biomarker Activity (AID 2283062). The conditions noted are these: primary human foreskin fibroblasts; actives raise or lower the signal. Summed up: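 ELISA readout of TIMP-1 from human dermal foreskin fibroblast cultures 24 h post-dosing. Curves were fitted in both directions against DMSO baseline, with SRB total-protein staining in parallel cultures as a cytotoxicity check.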

Read-out in assay [12]: Monokine induced gamma interferon (MIG), CXCL9 (gene 4283)
Put plainly: BSK_hDFCGF_MIG: BioMAP Diversity Plus: hDFCGF Assay for Monokine induced gamma interferon (MIG) Biomarker Activity (AID 2283063). The settings on record: primary human foreskin fibroblasts; actives raise or lower the signal. Summed up:
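Fibroblasts (human foreskin, primary) dosed, 24 h, MIG by ELISA; fit bidirectional vs DMSO.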

Read-out in assay [13]: Matrix Metallopeptidase 1 (MMP1), MMP1 (gene 4312)
As to the kind of experiment: BSK_hDFCGF_MMP1: BioMAP Diversity Plus: hDFCGF Assay for Matrix Metallopeptidase 1 (MMP1) Biomarker Activity (AID 2283064). The settings on record: primary human foreskin fibroblasts; actives raise or lower the signal. Summed up:
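Primary human foreskin fibroblasts in the hDFCGF system were dosed with test chemical, and MMP1 was measured by ELISA 24 h later. Values come from bidirectional curve fitting against the DMSO baseline.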

Read-out in assay [14]: Vascular cell adhesion molecule 1 (VCAM1), VCAM1 (gene 7412)
As to the kind of experiment: BSK_hDFCGF_VCAM1: BioMAP Diversity Plus: hDFCGF Assay for Vascular cell adhesion molecule 1 (VCAM1) Biomarker Activity (AID 2283065).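 As to AC50: VCAM-1 protein level quantified by ELISA after 24 h chemical exposure.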 The conditions noted are these: primary human foreskin fibroblasts; actives raise or lower the signal. Summed up: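 ELISA read-out of VCAM-1 on human skin fibroblasts, 24 h post-dose; gain or loss of signal fitted bidirectionally against DMSO baseline.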

Read-out in assay [15]: Plasminogen activator inhibitor-1 (PAI1), SERPINE1 (gene 5054)
As to the kind of experiment: BSK_hDFCGF_PAI1: BioMAP Diversity Plus: hDFCGF Assay for Plasminogen activator inhibitor-1 (PAI1) Biomarker Activity (AID 2283066). The conditions noted are these: primary human foreskin fibroblasts; actives raise or lower the signal. The method in brief: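 Human foreskin fibroblast primary cells, 24 h chemical exposure; PAI-1 measured by ELISA. Bidirectional fitting relative to DMSO; parallel cultures stained with SRB for total protein to flag overt cytotoxicity.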

Read-out in assay [16]: Interferon-gamma inducible Protein 10 (IP10), CXCL10 (gene 3627)
Put plainly: BSK_KF3CT_IP10: BioMAP Diversity Plus: KF3CT Assay for Interferon-gamma inducible Protein 10 (IP10) Biomarker Activity (AID 2283068). The settings on record: primary human keratinocytes with fibroblasts; actives raise or lower the signal. Summed up:
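KF3CT co-culture (keratinocytes + foreskin fibroblasts), 24 h compound, IP-10 by ELISA; bidirectional fit vs DMSO baseline.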

Assay [17] can be described thus: BSK_KF3CT_SRB: Viability Assessment in the BioMAP Diversity Plus: KF3CT Assay (AID 2283069).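 Also: total protein by sulforhodamine B staining as a cytotoxicity measure; read 24 h after compound addition.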 The conditions noted are these: primary human keratinocytes with fibroblasts. The method in brief: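 Human primary keratinocyte plus foreskin fibroblast co-culture exposed to chemicals for 24 h. Total protein measured by 0.1% sulforhodamine B staining after 10% TCA fixation, read at 560 nm; bidirectional fitting versus DMSO baseline.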

Read-out in assay [18]: Interleukin-1 alpha (IL1a), IL1A (gene 3552)
As to the kind of experiment: BSK_KF3CT_IL1a: BioMAP Diversity Plus: KF3CT Assay for Interleukin-1 alpha (IL1a) Biomarker Activity (AID 2283070). The conditions noted are these: primary human keratinocytes with fibroblasts; actives raise or lower the signal. The method in brief:
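Human keratinocyte plus foreskin fibroblast primary co-culture, sampled 24 h after chemical dosing. IL-1a measured by ELISA; responses fitted bidirectionally against DMSO baseline (negative control), so gain or loss of signal both count.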

Read-out in assay [19]: TIMP metallopeptidase inhibitor 2 (TIMP2), TIMP2 (gene 7077)
Put plainly: BSK_KF3CT_TIMP2: BioMAP Diversity Plus: KF3CT Assay for TIMP metallopeptidase inhibitor 2 (TIMP2) Biomarker Activity (AID 2283071). The conditions noted are these: primary human keratinocytes with fibroblasts; actives raise or lower the signal. The method in brief: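 Co-culture of human primary keratinocytes and foreskin fibroblasts, measured 24 h after chemical dosing. TIMP-2 quantified by ELISA and fitted in both directions relative to DMSO. Cytotoxicity checked in parallel cultures by SRB total-protein staining.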

Read-out in assay [20]: Intercellular Adhesion Molecule 1 (ICAM1), ICAM1 (gene 3383)
As to the kind of experiment: BSK_KF3CT_ICAM1: BioMAP Diversity Plus: KF3CT Assay for Intercellular Adhesion Molecule 1 (ICAM1) Biomarker Activity (AID 2283067). The settings on record: primary human keratinocytes with fibroblasts; actives raise or lower the signal. The method in brief:
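ELISA readout of ICAM-1; KF3CT human skin co-culture (keratinocytes + foreskin fibroblasts), 24 h post-dose; gain/loss fit vs DMSO baseline.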

Each structure is given as a SMILES string. Calls of active or inactive are those of the source. The calls were made as follows: active = hit-call score of the fitted dose curve at least 0.9, where 1 is the maximum; inactive = score below 0.9.

Consider `Nc1ccc(N=Nc2ccccc2)cc1`, for which the result in assay [1], in assay [4], in assay [6], in [7], in assay [9] and in assay [10] was inactive. Further, the result in assay [11], in [12], in assay [13], in assay [15], in [16] and in assay [17] was inactive. Besides, the result in assay [18] and in assay [19] was inactive. Further, the half-maximal activity concentration (AC50) in assay [2] was 29.3 µM (active); in assay [3], 3.9 µM (active); in assay [5] it was 20 µM (active); in assay [8] it was 8 µM (active); in assay [14] it was 20 µM (active).
On to `Cn1cc(-c2ccccc2)c(=O)c(-c2cccc(C(F)(F)F)c2)c1`, for which the outcome in assay [1], in [2], in assay [4], in assay [5], in assay [6] and in [7] was inactive. For the same compound, the result in assay [8], in [9], in assay [10], in assay [11], in assay [12] and in assay [13] was inactive. Moreover, the result in assay [14], in assay [15], in [20], in assay [16], in assay [17] and in assay [18] was inactive. For the same compound, the outcome in assay [19] was inactive. Besides, the AC50 in assay [3] was 5.18 µM (active).
For the compound `O=C(N[C@H](c1ccccc1)[C@@H]1CN2CCC1CC2)c1c(Cl)ccc(C(F)(F)F)c1Cl`, the outcome in assay [1], in [3], in assay [4], in assay [5], in assay [6] and in assay [7] was inactive. The outcome in assay [9], in assay [10], in [11], in assay [12], in assay [13] and in assay [14] was inactive. Also, the outcome in assay [15] was inactive. Moreover, the half-maximal activity concentration (AC50) in [2] was 16.3 µM (active); in [8], 26.5 µM (active); in [16], 49 µM (active); in [17] it was 44.6 µM (active); in [18], 47.9 µM (active).
In the case of `CCN(CC)CCO`, the result in assay [1], in assay [2], in assay [3], in assay [4], in assay [5] and in assay [6] was inactive. Moreover, the outcome in assay [7], in assay [8], in assay [9], in assay [10], in assay [11] and in assay [12] was inactive. Further, the result in assay [13], in assay [14], in assay [15], in assay [16], in assay [17] and in assay [18] was inactive. The result in [19] was inactive.
Turning to `COC(=O)Nc1nc2ccccc2[nH]1`, the outcome in assay [1], in assay [2], in assay [4], in [5], in assay [6] and in [7] was inactive. In addition, the result in assay [9], in assay [10], in assay [11], in assay [12], in [13] and in [14] was inactive. Further, the outcome in assay [15], in assay [16], in [17], in assay [18] and in assay [19] was inactive. In addition, the AC50 in assay [3] was 9.38 µM (active); in [8], 0.224 µM (active).
As to `N#CC(Br)(Br)C(N)=O`, the outcome in assay [1], in [2], in assay [3], in assay [4], in assay [5] and in [6] was inactive. The outcome in assay [7], in assay [8], in assay [9], in [10], in assay [11] and in assay [12] was inactive. Further, the result in assay [13], in assay [14], in assay [15], in [16], in assay [17] and in [18] was inactive. Moreover, the outcome in assay [19] was inactive.
